Laboratory results reported in PubChem BioAssay AID504941 (Broad Institute, 2011).
Hit rate of the full screen: of about 1,200 compounds, about 170 (14%) were called active. No rule for the calls is given here. A selection follows. Entries with a potency or affinity are not part of this list.

assay: E. coli Tat export inhibitors, dose response, cherry-pick, set 2, plate reader (AID 504941); details: E. coli Tat transport reporter; series mostly up to 38 µM

outcome, inactive:
COc1ccccc1NS(=O)(=O)c1cccc(N=C2N=C(N)c3ccccc32)c1
CC(=O)Nc1sc(NC(=O)c2ccccc2)nc1-c1cccs1
Cc1ccc(/C=N/NC(=O)c2ccc(Cn3cc([N+](=O)[O-])cn3)o2)cc1
O=C(NCc1cccnc1)C(=O)NCC1OCCN1S(=O)(=O)c1ccc(F)cc1 (stereo not drawn)
COc1ccc(C(=O)OC(C)CN2CCN(C)CC2)cc1 (stereo not drawn)
Cc1ccc(-n2c(O)c(C=Nc3ccccc3-c3n[nH]c(=S)[nH]c3=O)c3ccccc3c2=O)cc1C
Cc1cc(NC(=O)c2ccc([N+](=O)[O-])cc2)n(C)n1
COc1ccc(/C=C(/NC(=O)c2cccc([N+](=O)[O-])c2)C(=O)O)cc1
O=C(NC(=S)NNC(=O)c1ccccc1O)c1ccccc1
COCC(=O)Nc1nnc(Cc2ccc(OC)cc2)s1
CC(Oc1cccnc1[N+](=O)[O-])C(=O)N1CCc2ccccc21 (stereo not drawn)
Cc1nc(-c2cccc(S(=O)(=O)N3CCOCC3)c2)cs1
COc1ccc(NC(=O)c2ccccc2[N+](=O)[O-])cc1OC
CCN(CC)S(=O)(=O)c1cc(NC(=O)c2ccc(-n3cncn3)c([N+](=O)[O-])c2)ccc1C
NC(=O)Cn1c(-c2nonc2N)nc2ccccc21
CCCC(=O)Nc1ccc(NC(=O)c2ccccn2)cn1
Cc1onc(-c2c(F)cccc2Cl)c1C(=O)Nc1sc2c(c1C#N)CCC(C(C)(C)C)C2 (stereo not drawn)
Cc1onc(-c2ccccc2)c1C(=O)Nc1nc(-c2cc(F)ccc2F)cs1
Cc1ccccc1NC(=O)NCCN1C(=O)C2C3C=CC(C3)C2C1=O (stereo not drawn)
CCOC(=O)c1ccccc1NC(=S)N1CC(C)CC(C)C1 (stereo not drawn)
CCOC(=O)c1sc(Nc2nc3ccc(OC)cc3s2)cc1C
CCCn1c(N)c(C(=O)CSc2nnnn2-c2ccc(O)cc2)c(=O)n(C)c1=O
COC(=O)/C(=C/c1ccco1)NC(=O)c1ccccc1
O=C1OCCN1C(=O)[C@H]1[C@H](c2ccc(Cl)cc2)C(c2ccccc2)=NN1c1ccccc1
COc1cccc(-c2cc(=O)c3cc(NC(C)=O)ccc3[nH]2)c1
Cc1c(NC2=NC3(CCCCC3)Cc3ccccc32)c(=O)n(-c2ccccc2)n1C
O=C(Nc1cccc(NC(=O)c2cccnc2)c1)c1ccccc1
O=C1CN(S(=O)(=O)c2ccccc2C(F)(F)F)CCN1
CCCOc1cccc(C(=O)Nc2ccc(Br)cc2F)c1
COc1ccc(OC)c(NC(=O)c2cccnc2)c1
Cc1nn(-c2ccccc2)c(C)c1NC(=O)COC(=O)c1ccc(Cl)c(S(N)(=O)=O)c1
CNC(=S)N1CCN(c2c(F)cc3c(=O)c(C(=O)O)cn(C4CC4)c3c2OC)CC1C (stereo not drawn)
COc1cc(C(=O)Oc2cc(C)cc(C)c2)cc(OC)c1OC
Cc1ccc(C2CC(c3ccccc3)n3ncnc3N2)cc1 (stereo not drawn)
COc1cc(OC)cc(C(=O)NC2CC(C)(C)NC(C)(C)C2)c1
Cc1ccccc1NC(=O)CCN1CCN(CCO)CC1
CN(Cc1cn[nH]c1-c1ccc(-c2ccccc2)cc1)CC1CCOCC1
Cc1ccc(Cn2c(=O)oc3ccccc32)cc1
O=C(NCc1cccs1)c1cccnc1C(=O)O
COc1cc(/C=C(\C#N)c2nn(CCO)c(N)c2C#N)cc(OC)c1OC
CCN(CC(=O)NCc1ccc(F)cc1)CC(=O)Nc1ccc(S(=O)(=O)N2CCCC2)cc1
O=C(CSc1nc2ccccc2c(=O)n1CCCN1CCOCC1)Nc1ccc2c(c1)OCO2
CC1CCN(C(=O)C2(NC(=O)Nc3cccc(F)c3)CCCCC2)CC1
Cc1nc(SCc2nc3ccccc3[nH]2)c2oc3ccccc3c2n1
Nc1ccc(C(=O)Nc2nc3ccccc3s2)cc1
COCc1cc(C)n(CC(=O)NC(C)c2ccccc2)c(=O)c1C#N (stereo not drawn)
COc1ccc(S(=O)(=O)Nc2nc3c(s2)CCCC3)cc1
CCCCOCC1CN(c2ccccc2)C(=O)CS1 (stereo not drawn)
Cc1ccc(NC(=O)COC(=O)CCC(=O)c2cccs2)c(C)c1
Cc1ccc(C)c(NC(=O)CCN2CCc3ccccc3C2)c1
COc1ccc(N(CC(=O)NCc2ccc(Cl)cc2)S(=O)(=O)c2ccccc2[N+](=O)[O-])c(OC)c1
Cc1cc(C)nc(SC(C)C(=O)N/N=C/c2cccs2)n1 (stereo not drawn)
Cc1ccc(C(=O)c2cnc3ccccc3c2-c2ccccc2)cc1
CC1=NCC(C)c2c1[nH]c1ccccc21 (stereo not drawn)
Cc1cccc(/C=N/NC(=O)c2cc(C3CC3)nc3ccccc23)n1
O=C(NCc1ccccc1)C(=O)NCC1OCCN1S(=O)(=O)c1ccc([N+](=O)[O-])cc1 (stereo not drawn)
Cc1noc(C)c1COC(=O)c1cccc(S(=O)(=O)N2CCOCC2)c1
C#CCOCCOCCOCCNc1nc(N2CCN(C(=O)Cn3cc(CC(C)O)nn3)CC2)nc(N2CCN(C(=O)[C@H](CCCCN)n3cc(CCCC)nn3)CC2)n1 (stereo partly drawn)
Cc1ccc2cccc(OCC(=O)N3CCc4ccccc43)c2n1
COc1cccc(-n2c(SCc3ccccn3)nc3c(c2=O)SCC3)c1
COc1ccc(CCNC(=O)/C=C/c2ccco2)cc1OC
COc1ccccc1N1CCN(c2nc(-c3ccccc3)cc(C(F)(F)F)n2)CC1
Cc1ccccc1OCC(=O)Nc1nnc(-c2ccncc2)s1
NC1C2CN(c3nc4c(cc3F)c(=O)c(C(=O)O)cn4-c3ccc(F)cc3F)CC12 (stereo not drawn)
CSc1cccc(NC(=O)CN(C)S(=O)(=O)c2cnc[nH]2)c1
O=C(N/C(=C/c1ccccc1)C(=O)N1CCCCC1)c1ccc(Br)o1
COc1ccc(OC)c(C(=O)CSc2nnc(-c3cccs3)o2)c1
COc1cccc(NC(=O)c2ccc3c(SCC(=O)O)c4c(nc3c2)CCCC4)c1
CC(C)OC(=O)c1nn2c(C(F)(F)F)cc(-c3ccco3)nc2c1Cl
O=C(Nc1ccc(Br)cc1)C1CC(O)CN1C(=O)Oc1ccccc1 (stereo not drawn)
CCOc1ccc(NC(C(=O)Nc2cccc(C(C)=O)c2)c2ccccc2)cc1 (stereo not drawn)
O=C(NC1CC1)c1ccc(N2CCCCC2)c([N+](=O)[O-])c1
COc1cc2cc(CN(CCO)S(=O)(=O)c3ccccc3Cl)c(=O)[nH]c2cc1OC
